# Test results as given in the supplement of paper PMC4466140.
# Legend:
# Assay in all cases: SPOT peptide array binding signal intensity (averaged, normalized) (arbitrary units (background-subtracted, floor 0; scale differs between SH3 domains)); higher = stronger binding of the SH3 domain to the peptide
# [1] = biological target: AgAbp1
# How it was run: (§1)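 Binding signal is given in arbitrary units that differ between domains and is the normalized, background-subtracted spot intensity averaged across replicates. Each GST-SH3 fusion from one of four yeast species was made in E. coli BL21(DE3), purified on glutathione Sepharose and incubated at 10 μg/ml overnight at 4°C on cellulose-bound synthetic 15-mer peptides in which cysteines were replaced by serines. Detection used anti-GST antibody, an HRP anti-mouse secondary and luminol, followed by imaging and Genespotter quantification.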
# [2] = biological target: AgBbc1
# How it was run: as §1
# [3] = biological target: AgBem1-D1
# How it was run: as §1
# [4] = biological target: AgBzz1-D1
# How it was run: as §1
# [5] = biological target: AgBzz1-D2
# How it was run: as §1
# [6] = biological target: AgCyk3
# How it was run: as §1
# [7] = biological target: AgFus1
# How it was run: as §1
# [8] = biological target: AgHof1
# How it was run: as §1
# [9] = biological target: AgHse1
# How it was run: as §1
# [10] = biological target: AgLsb1
# How it was run: as §1
# [11] = biological target: AgLsb4
# How it was run: as §1
# [12] = biological target: AgMyo5
# How it was run: as §1
# [13] = biological target: AgNbp2
# How it was run: as §1
# [14] = biological target: AgRvs167
# How it was run: as §1
# [15] = biological target: AgSho1
# How it was run: as §1
# [16] = biological target: AgSla1-D1-D2
# How it was run: as §1
# [17] = biological target: AgSla1-D3
# How it was run: as §1
# [18] = biological target: CaAbp1-D1
# How it was run: as §1
# [19] = biological target: CaAbp1-D2
# How it was run: as §1
# [20] = biological target: CaBbc1
# How it was run: as §1
# [21] = biological target: CaBem1-D1
# How it was run: as §1
# [22] = biological target: CaBzz1-D1
# How it was run: as §1
# [23] = biological target: CaBzz1-D2
# How it was run: as §1
# [24] = biological target: CaCyk3
# How it was run: as §1
# [25] = biological target: CaFus1
# How it was run: as §1
# [26] = biological target: CaHof1
# How it was run: as §1
# [27] = biological target: CaHse1
# How it was run: as §1
# [28] = biological target: CaLsb1
# How it was run: as §1
# [29] = biological target: CaLsb4
# How it was run: as §1
# [30] = biological target: CaMyo5
# How it was run: as §1
# [31] = biological target: CaNbp2
# How it was run: as §1
# [32] = biological target: CaRvs167
# How it was run: as §1
# [33] = biological target: CaRvs167-3
# How it was run: as §1
# [34] = biological target: CaSho1
# How it was run: as §1
# [35] = biological target: CaSla1-D1-D2
# How it was run: as §1
# [36] = biological target: CaSla1-D3
# How it was run: as §1
# [37] = biological target: ScAbp1
# How it was run: as §1
# [38] = biological target: ScBbc1
# How it was run: as §1
# [39] = biological target: ScBem1-D1
# How it was run: as §1
# [40] = biological target: ScBzz1-D1
# How it was run: as §1
# [41] = biological target: ScBzz1-D2
# How it was run: as §1
# [42] = biological target: ScCyk3
# How it was run: as §1
# [43] = biological target: ScFus1
# How it was run: as §1
# [44] = biological target: ScHof1
# How it was run: as §1
# [45] = biological target: ScHse1
# How it was run: as §1
# [46] = biological target: ScLsb1
# How it was run: as §1
# [47] = biological target: ScLsb2
# How it was run: as §1
# [48] = biological target: ScLsb3
# How it was run: as §1
# [49] = biological target: ScLsb4
# How it was run: as §1
# [50] = biological target: ScMyo3
# How it was run: as §1
# [51] = biological target: ScMyo5
# How it was run: as §1
# [52] = biological target: ScNbp2
# How it was run: as §1
# [53] = biological target: ScPex13
# How it was run: as §1
# [54] = biological target: ScRvs167
# How it was run: as §1
# [55] = biological target: ScSho1
# How it was run: as §1
# [56] = biological target: ScSla1-D1-D2
# How it was run: as §1
# [57] = biological target: ScSla1-D3
# How it was run: as §1
# [58] = biological target: SpAbp1-D1
# How it was run: as §1
# [59] = biological target: SpBbc1
# How it was run: as §1
# [60] = biological target: SpBzz1-D1
# How it was run: as §1
# [61] = biological target: SpBzz1-D2
# How it was run: as §1
# [62] = biological target: SpCyk3
# How it was run: as §1
# [63] = biological target: SpHof1
# How it was run: as §1
# [64] = biological target: SpHof1-2
# How it was run: as §1
# [65] = biological target: SpHof1-3
# How it was run: as §1
# [66] = biological target: SpHse1
# How it was run: as §1
# [67] = biological target: SpLsb1
# How it was run: as §1
# [68] = biological target: SpLsb4
# How it was run: as §1
# [69] = biological target: SpMyo1
# How it was run: as §1
# [70] = biological target: SpNbp2
# How it was run: as §1
# [71] = biological target: SpPex13
# How it was run: as §1
# [72] = biological target: SpRvs167
# How it was run: as §1
# [73] = biological target: SpSla1-D1-D2
# How it was run: as §1
# [74] = biological target: SpSla1-D3
# How it was run: as §1
binder,measurement,setting,value
YVRRRPRVRLEPLLS,SPOT peptide array binding signal intensity,[1],116
same,SPOT peptide array binding signal intensity,[2],30.5
same,SPOT peptide array binding signal intensity,[3],62.5
same,SPOT peptide array binding signal intensity,[4],152
same,SPOT peptide array binding signal intensity,[5],91.5
same,SPOT peptide array binding signal intensity,[6],6.5
same,SPOT peptide array binding signal intensity,[7],928
same,SPOT peptide array binding signal intensity,[8],35
same,SPOT peptide array binding signal intensity,[9],936
same,SPOT peptide array binding signal intensity,[10],17.2
same,SPOT peptide array binding signal intensity,[11],138
same,SPOT peptide array binding signal intensity,[12],6
same,SPOT peptide array binding signal intensity,[13],424
same,SPOT peptide array binding signal intensity,[14],14.1
same,SPOT peptide array binding signal intensity,[15],263
same,SPOT peptide array binding signal intensity,[16],258
same,SPOT peptide array binding signal intensity,[17],15.8
same,SPOT peptide array binding signal intensity,[18],603
same,SPOT peptide array binding signal intensity,[19],652
same,SPOT peptide array binding signal intensity,[20],150
same,SPOT peptide array binding signal intensity,[21],81.5
same,SPOT peptide array binding signal intensity,[22],184
same,SPOT peptide array binding signal intensity,[23],108
same,SPOT peptide array binding signal intensity,[24],45.5
same,SPOT peptide array binding signal intensity,[25],589
same,SPOT peptide array binding signal intensity,[26],0.75
same,SPOT peptide array binding signal intensity,[27],107
same,SPOT peptide array binding signal intensity,[28],0.75
same,SPOT peptide array binding signal intensity,[29],164
same,SPOT peptide array binding signal intensity,[30],8.25
same,SPOT peptide array binding signal intensity,[31],887
same,SPOT peptide array binding signal intensity,[32],23.8
same,SPOT peptide array binding signal intensity,[33],82.6
same,SPOT peptide array binding signal intensity,[34],898
same,SPOT peptide array binding signal intensity,[35],114
same,SPOT peptide array binding signal intensity,[36],5.25
same,SPOT peptide array binding signal intensity,[37],128
same,SPOT peptide array binding signal intensity,[38],24.8
same,SPOT peptide array binding signal intensity,[39],46.5
same,SPOT peptide array binding signal intensity,[40],58.5
same,SPOT peptide array binding signal intensity,[41],117
same,SPOT peptide array binding signal intensity,[42],79.5
same,SPOT peptide array binding signal intensity,[43],706
same,SPOT peptide array binding signal intensity,[44],0.5
same,SPOT peptide array binding signal intensity,[45],2260
same,SPOT peptide array binding signal intensity,[46],22.5
same,SPOT peptide array binding signal intensity,[47],8
same,SPOT peptide array binding signal intensity,[48],558
same,SPOT peptide array binding signal intensity,[49],29.5
same,SPOT peptide array binding signal intensity,[50],6.25
same,SPOT peptide array binding signal intensity,[51],3
same,SPOT peptide array binding signal intensity,[52],548
same,SPOT peptide array binding signal intensity,[53],18.2
same,SPOT peptide array binding signal intensity,[54],30.8
same,SPOT peptide array binding signal intensity,[55],1070
same,SPOT peptide array binding signal intensity,[56],309
same,SPOT peptide array binding signal intensity,[57],29.9
same,SPOT peptide array binding signal intensity,[58],252
same,SPOT peptide array binding signal intensity,[59],23.2
same,SPOT peptide array binding signal intensity,[60],125
same,SPOT peptide array binding signal intensity,[61],4.62
same,SPOT peptide array binding signal intensity,[62],2
same,SPOT peptide array binding signal intensity,[63],97.6
same,SPOT peptide array binding signal intensity,[64],29.5
same,SPOT peptide array binding signal intensity,[65],256
same,SPOT peptide array binding signal intensity,[66],834
same,SPOT peptide array binding signal intensity,[67],7.88
same,SPOT peptide array binding signal intensity,[68],254
same,SPOT peptide array binding signal intensity,[69],5.25
same,SPOT peptide array binding signal intensity,[70],673
same,SPOT peptide array binding signal intensity,[71],61.8
same,SPOT peptide array binding signal intensity,[72],23
same,SPOT peptide array binding signal intensity,[73],9
same,SPOT peptide array binding signal intensity,[74],87
